# PubChem BioAssay (Tox21)
# Records with an inconclusive call do not appear. Values without a mark were called inactive. Calls come from the whole dose curve; as a rule, active = well fitted activation curve with a large enough effect in the signal ratio in the repeat runs (not every such curve was filed as active); inconclusive = weak or mixed curves, or effect the other way; inactive = flat fitted curve, though single readings scatter; the % refers to the signal ratio.
# Experiment: qHTS assay to identify small molecule agonists of the endoplasmic reticulum stress response signaling pathway (AID 1159516)
# Conditions: ESRE-bla HeLa, ER stress beta-lactamase reporter, 5 h; series mostly up to 61 µM; activation: at the top concentration
# Summary of the method: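 For this screen, HeLa cells stably carrying beta-lactamase under the ER stress response element received test compounds, positive controls or DMSO for 5 hr at 37 C; B/G FRET substrate was then added and dual-wavelength emission recorded.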
# % is set by controls: 0 for no effect and ±100 for the full control effect.
row,SMILES,activation
1,NNc1nnc(NN)c2ccccc12,0.197%
2,C=CCCCCCCCCCCCC,2.83%
3,O=C(O)c1ccc(Cl)cc1Cl,-2.83% [at 78.8 µM]
4,O=C1CC(c2ccc(Cl)cc2)CC(=O)N1,-0.921%
5,Cc1nc2n(c(=O)c1CCN1CCC(c3noc4cc(F)ccc34)CC1)CCC[C@H]2O,0.82% [at 28.5 µM]
6,CN(C)C(=O)CNC(=O)Cc1ccccc1,-0.191%
7,C=C(C)C(=O)OCC(C)(C)COC(=O)C(=C)C,-1.92%
8,O=C(O)c1cc(Cl)cc([N+](=O)[O-])c1Cl,0.703%
9,O=S(=O)(O)c1ccc2cc(O)c(S(=O)(=O)O)cc2c1,-0.529%
10,On1nnc2ccccc21,2.06%
11,CN=C(NC#N)Nc1ccc(C2=NNC(=O)CC2C)cc1 (configuration not stated),0.3%
12,CC(=O)Nc1cccc(C)c1,1.98% [at 78.8 µM]
13,CCc1ccc(C=O)cc1,1.83%
14,CC/C=C\CC1=C(C)CCC1=O,4.58%
15,OC[C@H](Cc1cccc(O)c1)[C@H](CO)Cc1cccc(O)c1,-2.57% [at 78.8 µM]
16,COc1ccc(Br)c(C)c1,-2.44% [at 78.8 µM]
17,Cc1ccc(C=O)cc1C,-0.614%
18,CCCC/C=C\CCCCCCCCCC=O,2.01%
19,COc1cc2c(cc1OC)[C@@H]1CC(=O)[C@@H](CC(C)C)CN1CC2,-5.25%

row,SMILES,activation
1,c1ccc2nccnc2c1,-0.631% [at 78.8 µM]
2,Cc1ccc2ccc(Cl)cc2n1,1.08%
3,CC(=O)OC(C)OC(=O)C(C)c1ccc(-c2ccccc2)c(F)c1 (configuration not stated),-1.57%
4,CC(C)(C)c1nnc(NS(=O)(=O)c2ccc(N)cc2)s1,0.805%
5,CCn1ccc(NS(=O)(=O)c2ccc(N)cc2)nc1=O,-0.525%
6,COc1ccc2c(c1)C(=O)N(CCc1ccc(S(=O)(=O)NC(=O)NC3CCCCC3)cc1)C(=O)C2(C)C,-1.12%
7,Cc1ccc2c(c1)OCC(=O)CO2,1.87%
8,Cc1ccc(S(=O)(=O)O)c(C)c1,-3.56%
9,Cc1cc2cc3c(C)cc(=O)oc3c(C)c2o1,-0.355%
10,COc1nccnc1NS(=O)(=O)c1ccc(N)cc1,0.993%
11,C=C(C)C1CCC(C)(O)CC1 (configuration not stated),-1.45%
12,CC(C)N(c1ccccc1)C(C)C,0.16%
13,CC(C)c1ccc2cc(C(C)C)ccc2c1,1.2%
14,C=C(C)C(=O)OCCOP(=O)(O)OCCOC(=O)C(=C)C,-1.86%
15,Cc1cc(Cl)c(C)cc1Cl,0.147%
16,O=C(O)Cc1cn(-c2ccccc2)nc1-c1ccc(Cl)cc1,-2.82%
17,COC(=O)CCc1ccc(OCC(O)CNC(C)C)cc1 (configuration not stated),-1.08%
18,COc1ccc(-c2cc(=O)c3c(O)cc(O[C@@H]4O[C@H](CO[C@@H]5O[C@@H](C)[C@H](O)[C@@H](O)[C@H]5O)[C@@H](O)[C@H](O)[C@H]4O)cc3o2)cc1O,0.412%
